# Assay results taken from the supplement of paper PMC10037445.
# The full ranking holds about 2,900 compounds; the median of “NF-kB SEAP reporter activity, fold change vs agonist alone” is about 0.99, and the highest 2% start at about 2.6. This excerpt belongs to a sample that is enriched for the highest values.
# Experiments:
# RAW-Dual [1] = test: NF-kB SEAP reporter activity, fold change vs agonist alone; cytotoxicity flag (confluency mask): not cytotoxic; higher = enhanced NF-kB activity
# Procedure, shortened: (§1)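 Cytotoxic wells were those whose IncuCyte confluency was below 70% of agonist controls in both mask sets. The cells were RAW-Dual macrophages at 50,000 cells/well in DMEM on 384-well plates, dosed with 50 nL of library stock by pin tool, stimulated with a PRR agonist 1 h later, and kept at 37 °C, 5% CO2 for 20 hours. IRF and NF-κB reporter activity, as fold change over agonist-alone wells, came from supernatant read by QuantiLuc luminescence and QuantiBlue absorbance, respectively.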
# RAW-Dual [2] = test: NF-kB SEAP reporter activity, fold change vs agonist alone; higher = enhanced NF-kB activity
# Procedure, shortened: as §1
# RAW-Dual [3] = test: NF-kB SEAP reporter activity, fold change vs agonist alone; cytotoxicity flag (confluency mask): cytotoxic (confluency <70% of control); higher = enhanced NF-kB activity
# Procedure, shortened: as §1
# [4] = agonist: ODN 1826 (TLR9) 0.5 ug/mL
# [5] = agonist: Pam2CSK4 (TLR2/6) 0.1 ug/mL
# [6] = agonist: Pam3CSK4 (TLR2/1) 0.1 ug/mL
# [7] = library stock concentration (final ~1000-fold dilution): 10 mM, cytotoxicity flag (confluency mask): not cytotoxic, agonist: Imiquimod (TLR7) […]
# [8] = library stock concentration (final ~1000-fold dilution): 10 mM, cytotoxicity flag (confluency mask): not cytotoxic, agonist: MPLA (TLR4) […]
# [9] = library stock concentration (final ~1000-fold dilution): 10 mM, cytotoxicity flag (confluency mask): cytotoxic (confluency <70% of control), agonist: Imiquimod (TLR7) […]
# [10] = library stock concentration (final ~1000-fold dilution): 10 mM, cytotoxicity flag (confluency mask): cytotoxic (confluency <70% of control), agonist: MPLA (TLR4) […]
structure (smiles),measurement,setting,value
O=C(Nc1ccc(Cl)cc1)c1cc2ccccc2cc1OP(=O)(O)O (library stock concentration (final ~1000-fold dilution): 10 mM),NF-kB SEAP reporter activity,RAW-Dual [1]; agonist: LPS (TLR4) 0.1 ug/mL,1.08
same,NF-kB SEAP reporter activity,RAW-Dual [1]; [4],0.965
same,NF-kB SEAP reporter activity,RAW-Dual [1]; [5],0.931
same,NF-kB SEAP reporter activity,RAW-Dual [1]; [6],0.763
O=C(Nc1ccc(Cl)cc1)c1cc2ccccc2cc1OP(=O)(O)O,NF-kB SEAP reporter activity,RAW-Dual [2]; [7],0.877
same,NF-kB SEAP reporter activity,RAW-Dual [2]; [8],1.04
N=C(N)NCCCC1NC(=O)C(CCCCN)NC(=O)C(Cc2ccccc2)NC(=O)C(CC(=O)O)NC(=O)CNC1=O.O=C(O)C(F)(F)F (stereo not given),NF-kB SEAP reporter activity,RAW-Dual [2]; [7],0.934
same,NF-kB SEAP reporter activity,RAW-Dual [2]; [8],1.07
N=C(N)NCCCC1NC(=O)C(CCCCN)NC(=O)C(Cc2ccccc2)NC(=O)C(CC(=O)O)NC(=O)CNC1=O.O=C(O)C(F)(F)F (stereo not given) (library stock concentration (final ~1000-fold dilution): 10 mM),NF-kB SEAP reporter activity,RAW-Dual [1]; agonist: LPS (TLR4) 0.1 ug/mL,1.07
same,NF-kB SEAP reporter activity,RAW-Dual [1]; [4],0.955
same,NF-kB SEAP reporter activity,RAW-Dual [1]; [5],1.13
same,NF-kB SEAP reporter activity,RAW-Dual [1]; [6],0.988
COc1ncc(-c2cc(-c3ncc(CN4CC(C)OC(C)C4)o3)c3cn[nH]c3c2)cc1NS(C)(=O)=O (stereo not given) (library stock concentration (final ~1000-fold dilution): 10 mM),NF-kB SEAP reporter activity,RAW-Dual [3]; agonist: LPS (TLR4) 0.1 ug/mL,5.18
same,NF-kB SEAP reporter activity,RAW-Dual [3]; [4],0.639
same,NF-kB SEAP reporter activity,RAW-Dual [3]; [5],1.01
same,NF-kB SEAP reporter activity,RAW-Dual [3]; [6],1.39
COc1ncc(-c2cc(-c3ncc(CN4CC(C)OC(C)C4)o3)c3cn[nH]c3c2)cc1NS(C)(=O)=O (stereo not given),NF-kB SEAP reporter activity,RAW-Dual [2]; [9],0.604
same,NF-kB SEAP reporter activity,RAW-Dual [2]; [10],2.18
CN(CCNc1ccnc2cc(Cl)ccc12)CCNc1ccnc2cc(Cl)ccc12.Cl.Cl.Cl,NF-kB SEAP reporter activity,RAW-Dual [2]; [9],0.958
same,NF-kB SEAP reporter activity,RAW-Dual [2]; [10],2.39
CN(CCNCc1cn(Cc2ccc(Cl)cc2)nn1)CCNc1ccnc2cc(Cl)ccc12.O=C(O)C(F)(F)F (library stock concentration (final ~1000-fold dilution): 10 mM),NF-kB SEAP reporter activity,RAW-Dual [3]; agonist: LPS (TLR4) 0.1 ug/mL,2.67
same,NF-kB SEAP reporter activity,RAW-Dual [3]; [4],0.269
same,NF-kB SEAP reporter activity,RAW-Dual [3]; [5],1.18
same,NF-kB SEAP reporter activity,RAW-Dual [3]; [6],1.87
Cc1ccc(NCCN(C)CCNc2ccnc3cc(Cl)ccc23)c2c(=O)c3ccccc3sc12 (library stock concentration (final ~1000-fold dilution): 2 mM),NF-kB SEAP reporter activity,RAW-Dual [1]; agonist: LPS (TLR4) 0.1 ug/mL,1.45
same,NF-kB SEAP reporter activity,RAW-Dual [1]; [4],1.04
same,NF-kB SEAP reporter activity,RAW-Dual [1]; [5],0.845
same,NF-kB SEAP reporter activity,RAW-Dual [1]; [6],1.06
CCN(CC)Cc1cc(Nc2ccnc3cc(Cl)ccc23)ccc1O.Cl.Cl.O.O,NF-kB SEAP reporter activity,RAW-Dual [2]; [7],0.244
same,NF-kB SEAP reporter activity,RAW-Dual [2]; [8],0.82
Cc1ccc(NCCN(C)CCNc2ccnc3cc(Cl)ccc23)c2c(=O)c3ccccc3sc12,NF-kB SEAP reporter activity,"RAW-Dual [2]; library stock concentration (final ~1000-fold dilution): 2 mM, cytotoxicity flag (confluency mask): not cytotoxic, agonist: Imiquimod (TLR7) […]",0.907
same,NF-kB SEAP reporter activity,"RAW-Dual [2]; library stock concentration (final ~1000-fold dilution): 2 mM, cytotoxicity flag (confluency mask): not cytotoxic, agonist: MPLA (TLR4) […]",1.05
CN(CCNCc1cn(Cc2ccc(Cl)cc2)nn1)CCNc1ccnc2cc(Cl)ccc12.O=C(O)C(F)(F)F,NF-kB SEAP reporter activity,RAW-Dual [2]; [9],1.52
same,NF-kB SEAP reporter activity,RAW-Dual [2]; [10],2.19
CCN(CCO)CCCC(C)Nc1ccnc2cc(Cl)ccc12.O=S(=O)(O)O (stereo not given),NF-kB SEAP reporter activity,"RAW-Dual [2]; library stock concentration (final ~1000-fold dilution): 10 mM water, cytotoxicity flag (confluency mask): not cytotoxic, agonist: Imiquimod (TLR7) […]",0.389
same,NF-kB SEAP reporter activity,"RAW-Dual [2]; library stock concentration (final ~1000-fold dilution): 10 mM water, cytotoxicity flag (confluency mask): not cytotoxic, agonist: MPLA (TLR4) […]",1.3
CCN(CC)Cc1cc(Nc2ccnc3cc(Cl)ccc23)ccc1O.Cl.Cl.O.O (library stock concentration (final ~1000-fold dilution): 10 mM),NF-kB SEAP reporter activity,RAW-Dual [1]; agonist: LPS (TLR4) 0.1 ug/mL,0.419
same,NF-kB SEAP reporter activity,RAW-Dual [1]; [4],0.184
same,NF-kB SEAP reporter activity,RAW-Dual [1]; [5],0.719
same,NF-kB SEAP reporter activity,RAW-Dual [1]; [6],0.633
